The target in the first test is T1, Optix (Drosophila melanogaster, UniProt Q95RW8 139-229).
T1 sequence: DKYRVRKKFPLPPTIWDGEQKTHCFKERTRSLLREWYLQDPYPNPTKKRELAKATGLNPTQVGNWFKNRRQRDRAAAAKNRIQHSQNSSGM
Kind of test: FP; 33 mM phosphate pH 7.0, 90 mM NaCl, 0.01% Tween 20, 0.1 mM DTT, 0.5% agarose; room temperature. Conditions: tags: N-GST (pGEX-6P-1, kept); dsDNA, one strand shown.
For the sequence AGAGTGAAAGCT, the binding signal is 1670 Kd / Kd of best base at the position. The same measure, in the same setting: the figure for AAAGTGATAGCT is 1.14 Kd / Kd of best base at the position. Still for that read-out and setting: the figure for AGAGGGATAGCT is 8.18 Kd / Kd of best base at the position; for AGAGTAATAGCT it is 23.7 Kd / Kd of best base at the position. Consider AGAGTGATGGCT, for which the binding signal was 127 Kd / Kd of best base at the position. On to AGACTGATAGCT, for which the binding signal is 1.06 Kd / Kd of best base at the position. As for AGAGTGATTGCT, the binding signal was 49 Kd / Kd of best base at the position. For AGAGTGATAACT, the binding signal is 12.1 Kd / Kd of best base at the position. The same measure, in the same setting: the figure for TGAGTGATAGCT is 4.48 Kd / Kd of best base at the position; for AGTGTGATAGCT it is 6.5 Kd / Kd of best base at the position; for AGAGTGATCGCT it is 9.37 Kd / Kd of best base at the position. With AGAGTGATACCT, the binding signal is 2.57 Kd / Kd of best base at the position. On the same count and under the same terms, under AGAGTGATATCT stands 3.39 Kd / Kd of best base at the position; under AGAGTGATAGCG, 7.84 Kd / Kd of best base at the position. Still for that read-out and setting: under AGATTGATAGCT stands 6.38 Kd / Kd of best base at the position.

Take AGAGTGACAGCT: the binding signal was 185 Kd / Kd of best base at the position. On the same count and under the same terms, the figure for AGAGTCATAGCT is 51.6 Kd / Kd of best base at the position. The sequence AGAGTGATAGCT displayed a Kd of around 5 nM. Turning to AGAGTGTTAGCT, the binding signal was 34.8 Kd / Kd of best base at the position.

AGAATGATAGCT: the binding signal was 6.11 Kd / Kd of best base at the position. The same measure, in the same setting: under AGAGTGATAGTT stands 5.68 Kd / Kd of best base at the position; under AGGGTGATAGCT, 5.49 Kd / Kd of best base at the position; under AGAGTTATAGCT, 25 Kd / Kd of best base at the position.

In the case of AGAGCGATAGCT, the binding signal is 6.46 Kd / Kd of best base at the position. The same measure, in the same setting: the figure for GGAGTGATAGCT is 2.35 Kd / Kd of best base at the position; for AGCGTGATAGCT it is 4.94 Kd / Kd of best base at the position.

For AGAGTGATAGCA, the binding signal is 5.73 Kd / Kd of best base at the position. Still for that read-out and setting: the figure for AGAGTGGTAGCT is 39.7 Kd / Kd of best base at the position; for CGAGTGATAGCT it is 5.01 Kd / Kd of best base at the position; for ACAGTGATAGCT it is 3.68 Kd / Kd of best base at the position. Still for that read-out and setting: under ATAGTGATAGCT stands 1.01 Kd / Kd of best base at the position; under AGAGTGATAGAT, 16.1 Kd / Kd of best base at the position; under AGAGTGAGAGCT, 35.9 Kd / Kd of best base at the position.

For the next test, the target named is D (Drosophila melanogaster, UniProt Q24533 127-229). Described as above. Particulars: tags: N-GST (pGEX-6P-1, kept); dsDNA, one strand shown.
Chain of D (Q24533 127-229): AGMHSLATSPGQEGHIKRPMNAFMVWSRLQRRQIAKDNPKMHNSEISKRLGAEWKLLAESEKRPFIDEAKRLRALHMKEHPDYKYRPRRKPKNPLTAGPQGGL
Take GACGATTGTTCTTG: the binding signal is 12.4 Kd / Kd of best base at the position. Still for that read-out and setting: under GACCATTGTTATTG stands 3.41 Kd / Kd of best base at the position; under GACCCTTGTTCTTG, 32.5 Kd / Kd of best base at the position; under GGCCATTGTTCTTG, 1.18 Kd / Kd of best base at the position.

As to GAACATTGTTCTTG, the binding signal was 10.5 Kd / Kd of best base at the position. The same measure, in the same setting: under GACCATTGTTCTAG stands 1.95 Kd / Kd of best base at the position.

For the origin of these results see article PMC5913336, “True equilibrium measurement of transcription factor-DNA binding affinities using automated polarization microscopy”.
